Results as given in PubChem BioAssay AID1159580 (chemical genetic matrix, 2015).
Screen size: about 5,500 compounds; about 2,000 (36%) were called active. Another 18% or so got no clear call; they are omitted. Rule as the data show it: active = normalized growth mostly below about 0.91 (no sharp cut-off); inconclusive = no clear call, values can overlap the other calls; inactive = mostly above about 0.92. The list shows a part of the results.

Experiment: chemical genetic growth profiling, strain panel (AID 1159580);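 also: tested at 20 µM; growth read once vehicle control cultures reached saturation at 30 °C; 1 = growth at the plate median or of vehicle wells; lower values mean less growth of the strain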
Conditions: growth OD
[1] = S. cerevisiae deletion strains, locus YAL013W, strain DEP1, hits give low values
[2] = S. cerevisiae deletion strains, locus YAL040C, strain CLN3, hits give low values
[3] = S. cerevisiae deletion strains, locus YCL061C, strain MRC1 (second series), hits give low values
[4] = S. cerevisiae deletion strains, locus YDR150W, strain NUM1, hits give low values
[5] = S. cerevisiae deletion strains, locus YDR363W, strain ESC2, hits give low values
[6] = S. cerevisiae deletion strains, locus YER002W, strain NOP16, hits give low values
[7] = S. cerevisiae deletion strains, locus YGR078C, strain PAC10, hits give low values
[8] = S. cerevisiae deletion strains, locus YMR307W, strain GAS1, hits give low values
[9] = S. cerevisiae deletion strains, locus YNL153C, strain GIM3, hits give low values
[10] = S. cerevisiae deletion strains, locus YNL175C, strain NOP13, hits give low values
[11] = S. cerevisiae deletion strains, locus YNL197C, strain WHI3, hits give low values
[12] = S. cerevisiae deletion strains, locus YNL224C, strain SQS1, hits give low values
[13] = S. cerevisiae deletion strains, locus YNL322C, strain KRE1, hits give low values
[14] = S. cerevisiae deletion strains, locus YOR083W, strain WHI5 (second series), hits give low values
[15] = S. cerevisiae deletion strains, locus YJR075W, strain HOC1, hits give low values
[16] = S. cerevisiae deletion strains, locus YMR263W, strain SAP30, hits give low values
[17] = S. cerevisiae deletion strains, locus YNL128W, strain TEP1, hits give low values
[18] = S. cerevisiae deletion strains, locus YPL241C, strain CIN2, hits give low values
[19] = S. cerevisiae deletion strains, locus YBR229C, strain ROT2, hits give low values
[20] = S. cerevisiae deletion strains, locus YCL061C, strain MRC1, hits give low values
[21] = S. cerevisiae deletion strains, locus YDL101C, strain DUN1, hits give low values
[22] = S. cerevisiae deletion strains, locus YEL061C, strain CIN8, hits give low values
[23] = S. cerevisiae deletion strains, locus YHR030C, strain SLT2, hits give low values
[24] = S. cerevisiae deletion strains, locus YHR087W, strain rtc3, hits give low values
[25] = S. cerevisiae deletion strains, locus YJR043C, strain POL32, hits give low values
[26] = S. cerevisiae deletion strains, locus YLR039C, strain RIC1, hits give low values
[27] = S. cerevisiae deletion strains, locus YLR058C, strain SHM2 (second series), hits give low values
[28] = S. cerevisiae deletion strains, locus YLR085C, strain ARP6, hits give low values
[29] = S. cerevisiae deletion strains, locus YLR262C, strain YPT6, hits give low values
[30] = S. cerevisiae deletion strains, locus YML094W, strain GIM5, hits give low values
[31] = S. cerevisiae deletion strains, locus YMR219W, strain ESC1, hits give low values
[32] = S. cerevisiae deletion strains, locus YNL298W, strain CLA4 (second series), hits give low values
[33] = S. cerevisiae deletion strains, locus YNR030W, strain Alg12, hits give low values
[34] = S. cerevisiae deletion strains, locus YPL055C, strain LGE1, hits give low values
[35] = S. cerevisiae deletion strains, locus YPR135W, strain CTF4, hits give low values

Measured: normalized growth

Cn1ccc2cc3c(cc21)CCN3C(=O)Nc1cccnc1
inactive: [1] 0.995 | [2] 1 | [3] 1.01 | [4] 0.992 | [5] 0.999 | [6] 0.999 | [7] 0.998 | [8] 1.01 | [9] 0.976 | [10] 0.981 | [11] 1 | [12] 0.989 | [13] 1.01 | [14] 0.969

COc1cc2c(cc1C(F)(F)F)N(C(=O)Nc1cc(F)cc(-c3cccnc3)c1)CC2
inactive: [1] 1.01 | [2] 1.08 | [3] 1 | [4] 1.02 | [5] 1 | [6] 1.05 | [16] 1.01 | [17] 1.05 | [10] 1.01 | [11] 1.01 | [12] 1.02 | [13] 1.01 | [14] 0.9 | [18] 1.01
active: [15] 1.11 [resistant]

CN1CCc2cc(NC(=O)Nc3cccnc3)ccc21
inactive: [2] 0.994 | [3] 0.996 | [6] 0.996 | S. cerevisiae deletion strains, locus YGR229C, strain SMI1, hits give low values 0.988 | [17] 0.994 | [9] 1.01 | [10] 1.01 | [11] 0.992 | [12] 1.03 | [14] 0.977

c1ccc(C2CC2)c(OCC2=NCCN2)c1
inactive: [2] 1.05 | [3] 1.01 | [4] 1 | [5] 1.02 | [6] 0.98 | [7] 1.01 | [16] 1.01 | [10] 0.994 | [11] 0.984 | [12] 0.994 | [13] 0.999 | [14] 1.02 | [18] 1.01

O=C1CNC(=S)N1CCc1ccccn1
inactive: [1] 0.992 | [19] 0.987 | [20] 0.99 | [21] 0.978 | [4] 0.994 | [22] 0.999 | [7] 0.987 | [23] 0.951 | [24] 0.992 | [25] 0.991 | [15] 1.01 | [26] 0.973 | [27] 0.979 | [28] 1.02 | [29] 0.962 | [30] 0.945 | [31] 0.993 | [16] 1 | [8] 1.08 | [9] 1.01 | [32] 0.966 | [13] 0.983 | [33] 0.98 | S. cerevisiae deletion strains, locus YOL006C, strain TOP1, hits give low values 0.997 | [34] 0.998 | [18] 1.03 | [35] 0.914 | S. cerevisiae strains, strain wild type, hits give low values 0.969

O=C1c2cccc3c(SCCO)ccc(c23)C(=O)N1CCc1ccccn1
inactive: [1] 0.999 | [19] 0.997 | [20] 1 | [21] 1.09 | S. cerevisiae deletion strains, locus YDL134C, strain PPH21, hits give low values 1.01 | [4] 1.02 | [22] 1 | [7] 1.01 | [23] 0.903 | [24] 1 | [25] 0.994 | [15] 0.984 | [26] 1 | [27] 0.991 | [28] 0.948 | [29] 1 | [30] 1.01 | [31] 0.995 | [16] 1.01 | [17] 1 | [9] 0.995 | [32] 0.993 | [13] 0.996 | [33] 0.989 | [34] 1.03 | [18] 0.989 | [35] 0.907
active: S. cerevisiae deletion strains, locus YJL187C, strain SWE1, hits give low values 0.845
